# Inconclusive results are not listed. Calls of active or inactive are those of the source. How the source made its calls, unless noted: active means hit-call score of the fitted dose curve at least 0.9, where 1 is the maximum; inactive means score below 0.9.
# Columns and labels:
# [1] = biological target: human CYP2B6, CYP2B6 (gene 1555) (UniProt P20813); test: NVS_ADME_hCYP2B6: NovaScreen (NVS) CYP450-related Enzyme Activity (ADME) Assay for human CYP2B6 (AID 2283101; active means hit-call score of the fitted dose curve at least 0.9, where 1 is the maximum)
# In short: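 Cell-free recombinant enzyme assay with a fluorogenic substrate; fluorescence intensity read 1 hour after dosing. Loss of signal relative to acetonitrile negative control indicates inhibition. Primary screen run in duplicate at 10 uM, actives then tested in concentration series.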
# [2] = biological target: human CYP1A2, CYP1A2 (gene 1544) (UniProt P05177); test: NVS_ADME_hCYP1A2: NovaScreen (NVS) CYP450-related Enzyme Activity (ADME) Assay for human CYP1A2 (AID 2283102; active means hit-call score of the fitted dose curve at least 0.9, where 1 is the maximum)
# In short: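 rec. hCYP1A2 (insect cells), cell-free; fluorogenic substrate; 0.5 h; FI read. Baseline = acetonitrile; signal loss = inhibition. 10 uM duplicate primary → conc. series for actives.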
# [3] = biological target: human CYP2D6, CYP2D6 (gene 1565) (UniProt P10635); test: NVS_ADME_hCYP2D6: NovaScreen (NVS) CYP450-related Enzyme Activity (ADME) Assay for human CYP2D6 (AID 2283107; active means hit-call score of the fitted dose curve at least 0.9, where 1 is the maximum)
# In short: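 Insect-cell recombinant enzyme + fluorogenic substrate, cell-free; 1 h incubation; fluorescence intensity readout. Acetonitrile = neg. ctrl/baseline. Single-point 10 uM, duplicate; follow-up concentration series.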
# [4] = biological target: human Dual Specificity Protein Phosphatase 3 (DUSP3), DUSP3 (gene 1845) (UniProt P51452); test: NVS_ENZ_hDUSP3: NovaScreen (NVS) Enzymatic Assay for human Dual Specificity Protein Phosphatase 3 (DUSP3) (AID 2283152; active means hit-call score of the fitted dose curve at least 0.9, where 1 is the maximum;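 further: phosphatase activity of recombinant human DUSP3 on a fluorogenic substrate without cells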)
# In short: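 Cell-free assay with recombinant human DUSP3 and fluorogenic substrate, read by fluorescence intensity. Primary screen ran duplicate at 25 uM; actives followed up in concentration series; loss of signal versus DMSO scored.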
# [5] = biological target: human Ephrin type-A Receptor 1 (EphA1), EPHA1 (gene 2041) (UniProt P21709); test: NVS_ENZ_hEphA1: NovaScreen (NVS) Enzymatic Assay for human Ephrin type-A Receptor 1 (EphA1) (AID 2283158; active means hit-call score of the fitted dose curve at least 0.9, where 1 is the maximum;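 further: activity is signal loss versus DMSO meaning EphA1 kinase inhibition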)
# In short: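 Chemicals first tested in duplicate at 25 uM against recombinant EphA1 with a fluorescent substrate; those passing threshold went to singleton dose-response topping at 50 uM. Activity read 1 h later as mobility-shift fluorescence, loss of signal relative to DMSO.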
# [6] = read-out: Monokine induced gamma interferon (MIG), CXCL9 (gene 4283); test: BSK_SAg_MIG: BioMAP Diversity Plus: SAg Assay for Monokine induced gamma interferon (MIG) Biomarker Activity (AID 2283092); conditions: primary human HUVEC with PBMC; actives raise or lower the signal
# In short: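 Endothelial cells and PBMC were co-cultured, exposed to test chemicals, and sampled 24 h later. MIG was measured by ELISA, and responses were fitted in both directions relative to DMSO.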
# [7] = BSK_SAg_PBMCCytotoxicity: PBMC Cytotoxicity Assessment in the BioMAP Diversity Plus: SAg Assay (AID 2283093); conditions: primary human HUVEC with PBMC;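 further: PBMC viability measured as Alamar Blue reduction fluorescence at 546/580 nm; fitted both ways against DMSO so a hit may be loss or gain of signal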;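 on AC50: PBMC superantigen activated with SEB plus TSST-1 one hour after compound addition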
# In short: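 Human umbilical vein endothelial cells co-cultured with PBMC; PBMC (75,000/well) pre-treated with compound 1 h, then activated with SEB and TSST-1 (20 ng/mL final each) for 90 h. Alamar Blue added 6 h, fluorescence 546/580 nm; bidirectional fit versus DMSO.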
# [8] = read-out: Interleukin-8 (IL8), CXCL8 (gene 3576); test: BSK_SAg_IL8: BioMAP Diversity Plus: SAg Assay for Interleukin-8 (IL8) Biomarker Activity (AID 2283094); conditions: primary human HUVEC with PBMC; actives raise or lower the signal
# In short: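 Human umbilical vein endothelial cells co-cultured with PBMC, stimulated with superantigen; IL-8 measured by ELISA 24 h after chemical dosing. Bidirectional fitting versus DMSO; SRB staining in parallel cultures tracks cytotoxicity.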
# [9] = BSK_SAg_Proliferation: Cell Proliferation Assessment in the BioMAP Diversity Plus: SAg Assay (AID 2283095); conditions: primary human HUVEC with PBMC
# In short: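 Human umbilical vein endothelial cells co-cultured with PBMC; sulforhodamine B total-protein staining (0.1% SRB after 10% TCA fixation, absorbance 560 nm) at 96 h in sub-confluent culture. Fitted bidirectionally against DMSO.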
# [10] = biological target: human CYP2C9, CYP2C9 (gene 1559) (UniProt P11712); test: NVS_ADME_hCYP2C9: NovaScreen (NVS) CYP450-related Enzyme Activity (ADME) Assay for human CYP2C9 (AID 2283108; active means hit-call score of the fitted dose curve at least 0.9, where 1 is the maximum)
# In short: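 Cell-free assay of recombinant human CYP2C9 produced in Sf9 cells, with enzyme activity read by fluorescence intensity 0.75 h after compound addition. Loss of signal versus an acetonitrile negative control indicates inhibition. Primary screen used 10 uM in duplicate; actives were retested in concentration series.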
# [11] = biological target: human Beta-secretase (BACE), BACE1 (gene 23621) (UniProt P56817); test: NVS_ENZ_hBACE: NovaScreen (NVS) Enzymatic Assay for human Beta-secretase (BACE) (AID 2283140; active means hit-call score of the fitted dose curve at least 0.9, where 1 is the maximum;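 further: hits are inhibitors that reduce fluorescent substrate signal versus DMSO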)
# In short: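 Cell-free assay of recombinant Sf9-expressed human BACE with fluorescent substrate, read by fluorescence intensity after 1 h. Primary screen in duplicate at 25 uM; actives then run in concentration series; loss of signal relative to DMSO.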
# [12] = biological target: human CYP19A1, CYP19A1 (gene 1588) (UniProt P11511); test: NVS_ADME_hCYP19A1: NovaScreen (NVS) CYP450-related Enzyme Activity (ADME) Assay for human CYP19A1 (AID 2283098; active means hit-call score of the fitted dose curve at least 0.9, where 1 is the maximum;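 on AC50: potency for inhibitors seen as loss of fluorescent enzyme signal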)
# In short: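 Cell-free enzyme assay with recombinant protein and a specific fluorogenic substrate, read by fluorescence intensity 0.5 h after dosing. Primary screen ran in duplicate at 10 uM; actives were retested in concentration series. Loss of signal versus acetonitrile baseline.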
# [13] = biological target: human Esterase Plasma (ES), BCHE (gene 590) (UniProt P06276); test: NVS_ENZ_hES: NovaScreen (NVS) Enzymatic Assay for human Esterase Plasma (ES) (AID 2283157; active means hit-call score of the fitted dose curve at least 0.9, where 1 is the maximum)
# In short: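 Cell-free enzyme assay using esterase extracted from human plasma; colorimetric absorbance read 0.25 hour after dosing. Single-concentration duplicate screen at 25 uM, then concentration-response up to 50 uM; loss of signal scored against DMSO baseline.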
# [14] = biological target: rat CYP2A2, Cyp2a2 (gene 24895) (UniProt P15149); test: NVS_ADME_rCYP2A2: NovaScreen (NVS) CYP450-related Enzyme Activity (ADME) Assay for rat CYP2A2 (AID 2283116; active means hit-call score of the fitted dose curve at least 0.9, where 1 is the maximum)
# In short: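 Cell-free recombinant rat CYP2A2 activity with fluorogenic substrate, fluorescence read 0.2 h after dosing. Chemicals screened at 10 uM in duplicate, hits then run in concentration-response up to 20 uM; signal loss versus acetonitrile baseline.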
# [15] = biological target: human Caspase 5 (CASP5), CASP5 (gene 838) (UniProt P51878); test: NVS_ENZ_hCASP5: NovaScreen (NVS) Enzymatic Assay for human Caspase 5 (CASP5) (AID 2283137; active means hit-call score of the fitted dose curve at least 0.9, where 1 is the maximum)
# In short: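 Recombinant human caspase 5 expressed in E. coli, fluorogenic substrate, fluorescence read 2 h after dosing. Single-point 25 uM duplicate screen, then concentration-response to maximum 50 uM for actives; DMSO baseline.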
# [16] = biological target: Cytochrome P450 3A4 (Homo sapiens) (UniProt P08684); test: NVS_ADME_hCYP3A4: NovaScreen (NVS) CYP450-related Enzyme Activity (ADME) Assay for human CYP3A4 (AID 2283110; active means hit-call score of the fitted dose curve at least 0.9, where 1 is the maximum)
# In short: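 Cell-free assay using insect-cell-expressed human CYP3A4 with a fluorogenic substrate; fluorescence intensity was read 0.33 hour after dosing. Loss of signal relative to acetonitrile vehicle indicated inhibition. Primary single-concentration screen at 10 uM, in duplicate, then concentration series.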
# [17] = biological target: rat CYP2A1, Cyp2a1 (gene 24894) (UniProt P11711); test: NVS_ADME_rCYP2A1: NovaScreen (NVS) CYP450-related Enzyme Activity (ADME) Assay for rat CYP2A1 (AID 2283114)
# In short: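 Recombinant rat CYP2A1, cell-free, fluorogenic substrate turnover read by fluorescence intensity 0.75 h after dosing. Primary screen at 10 uM in duplicate; actives rerun as concentration-response up to 20 uM; loss of signal versus acetonitrile control.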
# [18] = biological target: Cytochrome P450 2C19 (Homo sapiens) (UniProt P33261); test: NVS_ADME_hCYP2C19: NovaScreen (NVS) CYP450-related Enzyme Activity (ADME) Assay for human CYP2C19 (AID 2283113; active means hit-call score of the fitted dose curve at least 0.9, where 1 is the maximum;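 further: potency for inhibition seen as loss of fluorescent signal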)
# In short: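 Fluorescence intensity was measured 1 hour after chemicals were added to insect-cell-derived recombinant CYP2C19 with fluorogenic substrate. Decreased signal versus acetonitrile control was taken as reduced enzyme activity; initial testing used 10 uM in duplicate.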
# [19] = biological target: Mitogen-activated protein kinase 3 (Homo sapiens) (UniProt P27361); test: NVS_ENZ_hMAPK3: NovaScreen (NVS) Enzymatic Assay for human Mitogen-Activated Protein Kinase 3 (MAPK 3) (AID 2283177; active means hit-call score of the fitted dose curve at least 0.9, where 1 is the maximum)
# In short: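 Cell-free enzymatic assay with recombinant protein and specific substrate; fluorescence and electrophoretic mobility shift read-out 1 h after dosing. Primary screen duplicate at 25 uM; actives then run in concentration-response up to 50 uM, loss of signal versus DMSO.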
# Sequence of human CYP19A1, CYP19A1 (gene 1588) (P11511 whole entry, looked up): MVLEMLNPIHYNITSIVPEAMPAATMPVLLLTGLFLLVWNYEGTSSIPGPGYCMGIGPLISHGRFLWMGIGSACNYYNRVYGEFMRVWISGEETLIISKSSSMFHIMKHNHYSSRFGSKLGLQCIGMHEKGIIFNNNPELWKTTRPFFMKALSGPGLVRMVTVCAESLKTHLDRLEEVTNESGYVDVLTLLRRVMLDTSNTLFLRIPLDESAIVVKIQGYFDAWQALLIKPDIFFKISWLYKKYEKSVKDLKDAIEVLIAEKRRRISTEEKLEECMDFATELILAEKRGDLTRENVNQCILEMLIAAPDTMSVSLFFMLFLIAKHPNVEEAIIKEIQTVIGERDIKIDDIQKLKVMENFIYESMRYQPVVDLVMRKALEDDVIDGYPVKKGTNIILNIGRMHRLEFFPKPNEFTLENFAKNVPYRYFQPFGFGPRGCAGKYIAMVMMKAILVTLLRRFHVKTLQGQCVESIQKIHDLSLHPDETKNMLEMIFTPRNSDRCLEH
# Sequence of human CYP2D6, CYP2D6 (gene 1565) (P10635 whole entry, looked up): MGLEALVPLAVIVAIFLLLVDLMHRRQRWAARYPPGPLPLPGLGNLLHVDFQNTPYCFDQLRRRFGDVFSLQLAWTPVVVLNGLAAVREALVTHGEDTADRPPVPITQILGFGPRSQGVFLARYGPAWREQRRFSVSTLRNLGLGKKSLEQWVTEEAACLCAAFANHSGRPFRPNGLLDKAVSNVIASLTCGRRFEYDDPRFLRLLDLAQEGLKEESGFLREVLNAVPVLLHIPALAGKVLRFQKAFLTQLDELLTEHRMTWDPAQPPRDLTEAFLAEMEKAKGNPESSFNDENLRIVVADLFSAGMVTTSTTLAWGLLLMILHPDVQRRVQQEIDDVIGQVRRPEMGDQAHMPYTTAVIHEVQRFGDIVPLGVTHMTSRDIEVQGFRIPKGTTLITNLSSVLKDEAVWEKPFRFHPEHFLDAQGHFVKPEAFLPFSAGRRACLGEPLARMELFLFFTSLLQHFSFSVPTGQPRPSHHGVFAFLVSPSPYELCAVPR
# Sequence of human Ephrin type-A Receptor 1 (EphA1), EPHA1 (gene 2041) (P21709 whole entry, looked up): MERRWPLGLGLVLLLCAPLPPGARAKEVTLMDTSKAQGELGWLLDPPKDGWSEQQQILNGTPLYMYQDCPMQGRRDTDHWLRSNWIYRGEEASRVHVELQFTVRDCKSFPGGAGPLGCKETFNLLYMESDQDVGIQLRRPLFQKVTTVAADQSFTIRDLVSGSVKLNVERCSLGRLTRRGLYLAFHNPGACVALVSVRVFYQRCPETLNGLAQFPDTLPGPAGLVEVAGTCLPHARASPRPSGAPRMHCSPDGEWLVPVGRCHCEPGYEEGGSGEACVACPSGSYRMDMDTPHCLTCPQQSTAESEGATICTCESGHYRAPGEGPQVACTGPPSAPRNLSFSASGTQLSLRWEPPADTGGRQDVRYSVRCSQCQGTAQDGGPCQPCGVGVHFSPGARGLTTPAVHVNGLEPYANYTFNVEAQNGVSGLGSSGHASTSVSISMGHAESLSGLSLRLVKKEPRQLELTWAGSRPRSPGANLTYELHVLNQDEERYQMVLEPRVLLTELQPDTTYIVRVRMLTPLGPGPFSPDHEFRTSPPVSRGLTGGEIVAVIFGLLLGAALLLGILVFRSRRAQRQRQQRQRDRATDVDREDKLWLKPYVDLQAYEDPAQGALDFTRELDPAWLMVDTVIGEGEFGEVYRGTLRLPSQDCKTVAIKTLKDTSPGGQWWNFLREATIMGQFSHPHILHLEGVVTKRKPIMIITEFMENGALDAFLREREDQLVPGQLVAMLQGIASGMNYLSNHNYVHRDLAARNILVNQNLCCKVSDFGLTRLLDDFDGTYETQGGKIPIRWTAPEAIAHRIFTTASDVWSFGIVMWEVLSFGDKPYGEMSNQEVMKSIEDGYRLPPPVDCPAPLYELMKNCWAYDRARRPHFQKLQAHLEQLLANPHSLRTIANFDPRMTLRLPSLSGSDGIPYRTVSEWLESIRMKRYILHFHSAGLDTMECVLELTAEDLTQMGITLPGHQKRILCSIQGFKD
# Sequence of human Dual Specificity Protein Phosphatase 3 (DUSP3), DUSP3 (gene 1845) (P51452 whole entry, looked up): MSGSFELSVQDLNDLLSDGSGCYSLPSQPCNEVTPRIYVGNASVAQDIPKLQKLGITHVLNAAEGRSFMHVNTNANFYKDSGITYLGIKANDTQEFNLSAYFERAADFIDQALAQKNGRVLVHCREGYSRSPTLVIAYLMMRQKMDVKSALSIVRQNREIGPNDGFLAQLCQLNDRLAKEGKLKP
# Sequence of human Beta-secretase (BACE), BACE1 (gene 23621) (P56817 whole entry, looked up): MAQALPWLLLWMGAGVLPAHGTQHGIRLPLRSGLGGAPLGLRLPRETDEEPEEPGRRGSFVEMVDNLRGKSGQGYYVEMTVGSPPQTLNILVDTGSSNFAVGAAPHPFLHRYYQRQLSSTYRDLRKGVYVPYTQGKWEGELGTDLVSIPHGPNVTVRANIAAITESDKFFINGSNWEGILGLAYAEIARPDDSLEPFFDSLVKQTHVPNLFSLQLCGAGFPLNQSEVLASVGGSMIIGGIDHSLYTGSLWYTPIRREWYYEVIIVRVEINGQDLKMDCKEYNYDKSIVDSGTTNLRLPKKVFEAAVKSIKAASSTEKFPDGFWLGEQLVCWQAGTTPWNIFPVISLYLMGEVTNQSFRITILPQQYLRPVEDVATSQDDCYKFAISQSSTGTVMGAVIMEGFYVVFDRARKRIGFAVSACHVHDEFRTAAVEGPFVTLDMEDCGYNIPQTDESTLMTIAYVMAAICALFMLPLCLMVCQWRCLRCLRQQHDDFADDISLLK
# Sequence of human Caspase 5 (CASP5), CASP5 (gene 838) (P51878 whole entry, looked up): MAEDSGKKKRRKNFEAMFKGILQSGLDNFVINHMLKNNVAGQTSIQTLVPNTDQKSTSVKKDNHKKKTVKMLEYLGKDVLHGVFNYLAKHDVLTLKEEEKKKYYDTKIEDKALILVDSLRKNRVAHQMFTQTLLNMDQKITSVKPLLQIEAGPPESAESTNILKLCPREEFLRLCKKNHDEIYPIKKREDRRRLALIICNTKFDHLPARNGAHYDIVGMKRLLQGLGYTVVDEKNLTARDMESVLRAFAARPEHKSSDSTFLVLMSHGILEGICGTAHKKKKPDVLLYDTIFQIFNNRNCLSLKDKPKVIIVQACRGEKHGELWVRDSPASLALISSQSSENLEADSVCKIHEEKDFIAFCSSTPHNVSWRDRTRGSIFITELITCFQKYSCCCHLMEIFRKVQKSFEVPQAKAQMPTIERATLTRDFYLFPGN
# Sequence of human Esterase Plasma (ES), BCHE (gene 590) (P06276 whole entry, looked up): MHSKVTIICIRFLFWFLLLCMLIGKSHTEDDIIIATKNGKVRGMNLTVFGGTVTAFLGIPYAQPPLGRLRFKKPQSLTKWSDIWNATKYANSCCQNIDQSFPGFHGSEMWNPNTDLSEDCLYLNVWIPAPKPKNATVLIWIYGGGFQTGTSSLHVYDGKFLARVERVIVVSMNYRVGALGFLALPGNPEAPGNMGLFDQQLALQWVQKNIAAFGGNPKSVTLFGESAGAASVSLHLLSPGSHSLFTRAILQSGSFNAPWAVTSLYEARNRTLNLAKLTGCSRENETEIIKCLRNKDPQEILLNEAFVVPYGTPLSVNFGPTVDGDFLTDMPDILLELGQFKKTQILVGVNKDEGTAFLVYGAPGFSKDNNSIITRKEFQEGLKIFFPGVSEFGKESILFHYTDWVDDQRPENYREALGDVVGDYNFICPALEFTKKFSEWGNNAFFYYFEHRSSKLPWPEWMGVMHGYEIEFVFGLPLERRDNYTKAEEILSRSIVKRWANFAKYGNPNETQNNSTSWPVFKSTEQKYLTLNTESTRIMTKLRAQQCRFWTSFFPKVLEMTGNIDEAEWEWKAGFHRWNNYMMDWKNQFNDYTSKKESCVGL
# Sequence of Cytochrome P450 3A4 (Homo sapiens) (P08684 whole entry, looked up): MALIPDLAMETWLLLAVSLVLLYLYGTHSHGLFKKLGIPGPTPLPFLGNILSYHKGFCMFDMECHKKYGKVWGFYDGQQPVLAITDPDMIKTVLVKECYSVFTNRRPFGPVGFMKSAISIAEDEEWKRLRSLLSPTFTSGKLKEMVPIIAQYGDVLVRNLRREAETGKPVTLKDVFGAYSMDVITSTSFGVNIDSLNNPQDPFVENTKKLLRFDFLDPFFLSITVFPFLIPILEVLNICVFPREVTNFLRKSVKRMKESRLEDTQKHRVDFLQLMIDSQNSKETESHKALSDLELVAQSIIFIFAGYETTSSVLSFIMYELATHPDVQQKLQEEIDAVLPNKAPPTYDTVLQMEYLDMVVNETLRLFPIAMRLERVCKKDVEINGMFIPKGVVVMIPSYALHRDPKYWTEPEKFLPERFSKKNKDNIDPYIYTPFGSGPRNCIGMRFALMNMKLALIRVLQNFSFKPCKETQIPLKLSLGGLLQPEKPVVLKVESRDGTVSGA
# Sequence of rat CYP2A1, Cyp2a1 (gene 24894) (P11711 whole entry, looked up): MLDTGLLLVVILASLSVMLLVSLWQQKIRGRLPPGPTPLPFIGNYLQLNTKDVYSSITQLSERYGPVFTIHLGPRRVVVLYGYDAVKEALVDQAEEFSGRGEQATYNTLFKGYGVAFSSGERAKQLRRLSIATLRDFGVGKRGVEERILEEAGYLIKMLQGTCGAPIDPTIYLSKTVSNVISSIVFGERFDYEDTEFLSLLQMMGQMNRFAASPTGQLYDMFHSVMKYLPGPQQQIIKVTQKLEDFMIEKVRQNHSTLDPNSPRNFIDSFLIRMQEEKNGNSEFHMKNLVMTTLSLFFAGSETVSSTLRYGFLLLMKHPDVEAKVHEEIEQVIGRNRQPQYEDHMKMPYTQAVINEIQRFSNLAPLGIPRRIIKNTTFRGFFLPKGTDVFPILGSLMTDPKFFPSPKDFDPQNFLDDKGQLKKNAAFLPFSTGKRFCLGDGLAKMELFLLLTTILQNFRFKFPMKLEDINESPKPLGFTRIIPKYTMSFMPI
smiles,measurement,setting,value
CS(=O)(=O)OCCCCOS(C)(=O)=O,outcome,[1],inactive
same,outcome,[2],inactive
COc1cc(Cl)c(OC)cc1N,AC50,[3],0.992 µM (active)
CC(=O)Nc1ccc(C(=O)CCl)cc1,AC50,[3],3.64 µM (active)
CN(C)C(=S)SC(=S)N(C)C,AC50,[4],0.326 µM (active)
CCC(C)c1cc([N+](=O)[O-])cc([N+](=O)[O-])c1OC(=O)OC(C)C (stereo not drawn),AC50,[5],14 µM (active)
C=C(C)C(=O)OCCOCCOCCOCCOC(=O)C(=C)C,outcome,[6],inactive
same,outcome,[7],inactive
same,outcome,[8],inactive
same,AC50,[9],23.9 µM (active)
same,AC50,[5],35.3 µM (active)
OCCCCC(O)CO (stereo not drawn),AC50,[5],5.49 µM (active)
CCCCCCOCCOCCO,AC50,[10],0.238 µM (active)
CCOCCOCCOCC,outcome,[11],inactive
CCN(CC)C(=O)N(CC)CC,outcome,[6],inactive
same,outcome,[7],inactive
same,outcome,[8],inactive
same,outcome,[9],inactive
same,AC50,[5],25 µM (active)
CS(C)=O,outcome,[12],inactive
CC(C)(C)CC(C)(C)c1ccc(OCCOCC[N+](C)(C)Cc2ccccc2)cc1,AC50,[6],6.44 µM (active)
same,AC50,[7],3.23 µM (active)
same,AC50,[8],2.46 µM (active)
same,AC50,[9],0.773 µM (active)
same,AC50,[13],0.791 µM (active)
COC(C)(C)CCO,outcome,[11],inactive
CCCCCC(C)=O,outcome,[11],inactive
NC(=S)NNC(N)=S,AC50,[4],4.96 µM (active)
CC(=O)C(C)O (stereo not drawn),AC50,[3],5 µM (active)
same,outcome,[5],inactive
CC1(C)C(=O)N(Cl)C(=O)N1Br,AC50,[14],5.02 µM (active)
CCCC[O][Al]([O]CCCC)[O]CCCC,AC50,[15],0.138 µM (active)
same,outcome,[11],inactive
CCCCOC(=O)CCCCCCCC(=O)OCCCC,outcome,[6],inactive
same,outcome,[7],inactive
same,outcome,[8],inactive
same,outcome,[9],inactive
same,AC50,[16],3.8 µM (active)
same,outcome,[4],inactive
CCOc1ccc(NC(=O)CC(C)=O)cc1,outcome,[5],inactive
CN1C(=O)c2ccccc2C1=O,outcome,[12],inactive
C1CCCCC1,outcome,[16],inactive
C=CC(=O)OCCCC,outcome,[5],inactive
C=Cc1ccc(C)cc1,outcome,[17],inactive
CCCCCCCCCCCCCCCC(=O)OC/C=C(C)/C=C/C=C(C)/C=C/C1=C(C)CCCC1(C)C,outcome,[6],inactive
same,outcome,[7],inactive
same,outcome,[8],inactive
same,AC50,[9],20 µM (active)
same,AC50,[15],5.57 µM (active)
same,AC50,[4],25 µM (active)
O=C1c2ccccc2C(=O)c2c(O)ccc(O)c21,outcome,[6],inactive
same,AC50,[7],14.4 µM (active)
same,AC50,[8],3.15 µM (active)
same,AC50,[9],16.5 µM (active)
same,AC50,[15],7.12 µM (active)
same,AC50,[11],25 µM (active)
Cc1cc(CCC(=O)OCCOCCOCCOC(=O)CCc2cc(C)c(O)c(C(C)(C)C)c2)cc(C(C)(C)C)c1O,outcome,[6],inactive
same,AC50,[7],25.2 µM (active)
same,outcome,[8],inactive
same,AC50,[9],25.3 µM (active)
same,AC50,[18],2.45 µM (active)
Cc1ncc([N+](=O)[O-])n1CCO,AC50,[5],11.7 µM (active)
CC(C)(N=C=O)c1cccc(C(C)(C)N=C=O)c1,outcome,[6],inactive
same,outcome,[8],inactive
same,outcome,[9],inactive
same,outcome,[11],inactive
same,outcome,[5],inactive
c1ccc(Oc2ccccc2)cc1,outcome,[6],inactive
same,outcome,[7],inactive
same,outcome,[8],inactive
same,outcome,[9],inactive
same,outcome,[15],inactive
COCCOC(=O)c1ccccc1C(=O)OCCOC,AC50,[13],18.6 µM (active)
same,outcome,[5],inactive
CCCCSCCCC,outcome,[5],inactive
C=C(C)C(=O)OCC(CC)(COC(=O)C(=C)C)COC(=O)C(=C)C,outcome,[6],inactive
same,outcome,[7],inactive
same,outcome,[8],inactive
same,AC50,[9],8.4 µM (active)
same,AC50,[11],17.1 µM (active)
same,AC50,[4],12.4 µM (active)
CSCCC=O,outcome,[6],inactive
same,outcome,[7],inactive
same,outcome,[8],inactive
same,AC50,[9],38.6 µM (active)
same,AC50,[18],0.29 µM (active)
[O-]n1ccccc1=S.[O-]n1ccccc1=S.[Zn+2],outcome,[19],inactive
c1ccc2cc(Nc3ccc(Nc4ccc5ccccc5c4)cc3)ccc2c1,outcome,[6],inactive
same,outcome,[7],inactive
same,outcome,[8],inactive
same,outcome,[9],inactive
same,outcome,[15],inactive
same,AC50,[11],13.1 µM (active)
same,AC50,[4],22.4 µM (active)
same,outcome,[5],inactive
Oc1c(Cl)cc(Cl)c(Cl)c1Cc1c(O)c(Cl)cc(Cl)c1Cl,AC50,[6],8.51 µM (active)
same,AC50,[7],12.9 µM (active)
same,AC50,[8],4.7 µM (active)
same,AC50,[9],4.05 µM (active)
same,AC50,[15],2.9 µM (active)
same,AC50,[11],1.21 µM (active)
CCCCC(CC)COC(C)=O (stereo not drawn),AC50,[3],5 µM (active)
CCCCCCC(=O)c1ccccc1,AC50,[12],5.7 µM (active)

# — PubChem BioAssay (EPA / NIEHS)
